# Assay outcomes (PubChem)
# An excerpt weighted towards active compounds, which were near 19% of everything screened.
# HT1080-NT tox: kills 2HG-producing HT-1080-NT fibrosarcoma cells. HT-1080-NT fibrosarcoma viability, CellTiter-Glo ATP luminescence, 48 h. Potency, µM (titrated, usually from 46.1 µM), without a hit: at the top dose activity, negative = less viability, hits mostly cytotoxic. actives 1.6% (n = 360,000);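 also: NT is the 2HG producing partner of a matched IDH1 knockdown line; potency is read from the fitted curve at half-maximal effect; 0% = DMSO-treated cells and -100% = media-only wells without cells; nearly all actives have a fitted effect of over 55% in size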
#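 HT-1080-NT fibrosarcoma cells (2HG-overproducing), 750 cells/well in RPMI with 5% FBS, dosed after 2 h and incubated 48 h at 37C. CellTiter-Glo luminescence normalized to DMSO and no-cell wells; concentration-response curves fitted and classed.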
# TDP1 cell CPT: DT40-hTDP1 cell growth loss with CPT; chicken DT40 Tdp1-/-;hTDP1 cells + 20 nM CPT, ATP luminescence, 48 h; Potency, µM (highest dose often 46.2 µM), inactives show at the highest dose activity change, negative = growth inhibition, hits mostly inhibitors; actives 12% (n = 420,000); also: potency is read from the fitted curve at half-maximal effect; nearly all actives have a fitted effect of over 55% in size
#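 Cell growth measured by CellTiter-Glo luminescence after a minimum 48 h, 37 C compound exposure with 20 nM CPT in Tdp1-knockout DT40 cells stably expressing hTDP1, seeded 400/well; qHTS titration format.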
# DT40 TDP1 no CPT: qHTS for Inhibitors of human tyrosyl-DNA phosphodiesterase 1 (TDP1): qHTS in cells in absence of CPT. DT40 Tdp1-/- hTDP1 cells, no CPT, ATP luminescence, 48 h. Potency, µM (doses to about 46.2 µM), inactives show at the highest dose activity change, negative = growth inhibition, most hits filed as inhibitors. actives 15% (n = 420,000). AID 686978, 2013; also: potency is read from the fitted curve at half-maximal effect; nearly all actives have a fitted effect of over 55% in size
#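 Camptothecin absent (DMSO only). Human TDP1-complemented DT40 knockout cells, 400 cells/well, 37 °C for minimum 48 hr; ATP measured via CellTiter-Glo, 30 min dark incubation, luminescence.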
# IL-1B inflam inh: inhibitors of inflammasome signaling (IL-1 beta secretion) | THP-1 LPS/ATP IL-1B secretion, AlphaLISA, 16 h; stronger effect = lower value | activity change, % at 57.5 µM | actives 4.7% (n = 360,000); in the data active = activity change below about -50%; inconclusive = mostly about -30% to -49%
#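 THP-1 cells pretreated 1 hr with compounds (up to 57.5 uM final), then stimulated with LPS (250 ng/mL final) plus ATP (1.25 mM final); secreted IL-1B measured by AlphaLISA after 16 hr, decreased signal indicating inhibition.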
# HT1080 IDH1KD tx: HT-1080 IDH1 knockdown cell toxicity (counter line); Potency, µM (highest dose often 46.1 µM), for the others: at the highest dose activity, negative = toxicity, most hits filed as cytotoxic; actives 2% (n = 360,000); HT-1080 IDH1 knockdown viability, ATP luminescence, 48 h;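 also: potency is read from the fitted curve at half-maximal effect; 0% = DMSO wells and -100% = cell-free medium wells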
#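 Assay cells: HT-1080 with IDH1 knockdown, 750 per well, RPMI/5% FBS. Exposure: 48 h at 37 °C following 2 h pre-incubation. Read: CellTiter-Glo luminescence; fitted concentration-response, curve class assigned.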
# Starred values were filed as active, the others as inactive; i = inactive; ? = inconclusive; · = no result shown; [ ] = another dose, or the depositor's remark. Unless noted, calls follow the shape of the dose curve; as a rule, active = well fitted curve in the direction sought with a large enough effect; inconclusive = small, poorly fitted or top-dose-only effect, or another doubt; inactive = no such curve, though single readings can be large; an effect the other way counts as inactive or inconclusive. Unless noted, % is scaled to controls: 0 for no effect and ±100 for the full control effect.
SMILES,HT1080-NT tox,TDP1 cell CPT,DT40 TDP1 no CPT,IL-1B inflam inh,HT1080 IDH1KD tx
COc1ccccc1-c1cnc(C(O)c2cc(C)ccc2C)[nH]1 (stereo not drawn),-0.8%,25.9µM*,?,21.1,-2.1%
O=C(NC1=NCCS1)c1cccc(OC(F)F)c1,-1.3%,-4.5%,15.4%,-2.5,2.2%
CCN(CC)c1cc(C)c2cc(NC(=O)c3cccc(F)c3)ccc2n1,·,?,23.1µM*,·,·
O=C1CN(C(=O)COC(=O)CNS(=O)(=O)/C=C/c2ccccc2)c2ccccc2N1,9.8%,1.4%,-14.6%,9.8,11.2%
Cc1cccc(NC(c2ccc(O)cc2)c2ccc3ccc(C)nc3c2O)n1 (stereo not drawn),-1.1%,23.1µM*,16.4µM*,-71.1*,-12.7%
COc1cc(Cl)c(C)cc1NC(=O)CSCC#N,10µM*,-21.5%,-4.8%,23.1,-28.9%
CC(C)(C)c1cc(C(=O)NC2CC2)n(Cc2ccc(F)cc2)n1,1.9%,-20.4%,-10.8%,-3.9,3.8%
CCC(=O)N(CCC(c1ccco1)C(C)C)Cc1ccccc1 (stereo not drawn),-16.9%,?,?,-6.9,-23.0%
CCc1nnc(NC(=O)c2ccc(N(C)S(=O)(=O)c3ccccc3)cc2)s1,2.1%,-26.7%,-21.7%,-6.2,-13.4%
N#CNC(=Nc1cccc(Cl)c1)Oc1ccccc1,-3.3%,?,-24.7%,0.0,1.4%
CCN(CC)CCNC(=O)CSc1c2c(nc3cc(Cl)ccc13)CCCC2,?,?,?,-104.4*,?
CCCCCc1c(-c2cccc(Cl)c2)ncn1CCc1ccccc1OC,-17.7%,23.1µM*,23.1µM*,0.0,-14.6%
O=C(OCC(=O)N1CCCc2ccccc21)c1ccc(Cl)nc1,2.4%,-6.8%,0.3%,14.5,9.1%
COc1cccc(-n2cc(C(=O)NCCc3cccc(C)c3)c3ccccc3c2=O)c1,·,?,18.4µM*,·,·
C[C@H](NCCc1ccc(O)cc1)[C@H](O)c1ccc(O)cc1,12.1%,2.0%,18.4%,-20.5,12.4%
CC(C)NC(=O)C1CCN(c2ccc(S(=O)(=O)N3CCOCC3)cc2Cl)CC1,-3.0%,-7.2%,-46.0%,25.9,-6.7%
CCn1c(SCC(=O)Nc2ccccc2)nnc1-c1cccs1,0.7%,12.0%,-1.1%,0.0,-0.3%
CC(CNC(=O)[C@@H](Cc1ccccc1)NC(=O)CC[C@H]1O[C@@H](n2ccc(=O)[nH]c2=O)[C@H](O)[C@@H]1O)c1ccccc1 (stereo partly drawn),22.3%,8.3%,36.3%,-66.2*,12.7%
Cc1nonc1OCCNCc1c(C(=O)N(C)C)nc2ccc(Cl)cn12,7.2%,-6.8%,-20.6%,1.0,9.8%
COc1cc2c(cc1OC)C(C)N(C(C)=O)CC2 (stereo not drawn),-1.0%,-4.9%,1.1%,10.6,-5.8%
Cc1oncc1C(=O)Nc1ccc(C(F)(F)F)cc1,?,7.31µM*,9.2µM*,-23.7,?
COc1cc2c(NC3CCN(C)CC3)nc(N3CCCN(C)CC3)nc2cc1OCCCCN(C)C,·,-24.8%,?,·,·
COc1ccc(S(=O)(=O)N2CCN(C(=O)c3cc(-c4ccc(Br)cc4)n[nH]3)CC2)cc1OC,?,9.2µM*,7.31µM*,·,?
COc1ccccc1-c1ccc(SCc2ccc(F)cc2)nn1,-1.0%,-17.8%,-2.2%,?,-4.4%
COc1cc2c(NC3CCN(C)CC3)nc(N3CCCN(C)CC3)nc2cc1OCCCCCCN(C)C,·,15.8µM*,?,·,·
SMILES,HT1080-NT tox,TDP1 cell CPT,DT40 TDP1 no CPT,IL-1B inflam inh,HT1080 IDH1KD tx
O=C(C1=C[C@@H](c2csc3ccccc23)C[C@@H](OCc2ccc(CO)cc2)O1)N1CCOCC1,-1.5%,?,-23.7%,-19.3,6.9%
CCOc1ccc(NC(=O)c2ccccc2SC)cc1,23.2%,?,?,-19.9,11.0%
Cc1cc(C(C)(C)C)oc1C(=O)N1CCN(C(=O)c2oc(C(C)(C)C)cc2C)CC1,8.6%,18.4µM*,16.4µM*,46.4,12.9%
Cc1noc(-c2ccc(N3CCCCC3C)c([N+](=O)[O-])c2)n1 (stereo not drawn),·,-17.2%,1.0%,·,·
CC(C)c1nc2sc3c(NCc4ccccc4)ncnc3c2c2c1COC(C)(C)C2,-1.7%,9.2µM*,?,?,0.7%
CC(=O)NC(CC(=O)NCCN1C(=O)S/C(=C\c2ccccc2)C1=O)c1ccccc1 (stereo not drawn),-1.1%,20.6µM*,?,-20.8,2.6%
CCOC(=O)/C(O)=C/c1ncc(C(F)(F)F)cc1Cl,5.8%,23.1µM*,?,16.4,8.3%
COc1ccc(CNC(=O)C/C(C)=N/NC(=O)c2ccccc2OC)cc1,0.0%,-4.0%,-7.4%,22.7,5.0%
COC(=O)c1ccc(C(C(=O)NC2CCCCC2)N(CCc2ccccc2)C(=O)Cc2cccs2)cc1 (stereo not drawn),8.2%,5.17µM*,6.51µM*,19.1,20.5%
Cc1ccc(CC2(C)C(=O)Nc3c(Cl)cccc32)cc1 (stereo not drawn),-2.2%,?,?,13.8,0.0%
CCOC(=O)c1ccc(NC(=O)Cn2nc(SC)c(S(=O)(=O)c3ccc(Cl)cc3)c2N)cc1,·,?,20.6µM*,·,·
c1cncc(-c2nc(NCC3COc4ccccc4O3)c3ccccc3n2)c1 (stereo not drawn),?,18.4µM*,?,-78.2*,?
CN1C(=O)c2cccc3c(S(N)(=O)=O)ccc1c23,-1.6%,-27.4%,-3.1%,-87.8*,-1.4%
COc1ccc(S(=O)(=O)N2CCCCCC2)cc1C(=O)N(C)Cc1ccc(OC)c(OC)c1OC,-3.3%,?,23.1µM*,-14.7,9.3%
O=C(CNC1=NCCS1)c1c[nH]c2ccccc12,·,-11.4%,?,·,·
Cc1[nH]c2ccccc2c1/C=N/Nc1nc2ccccc2[nH]1,18.4µM*,?,?,-105.4*,18.4µM*
COCCN1C(=O)N[C@@H](c2cccc(C(F)(F)F)c2)C(C(=O)OC)=C1C,-1.7%,?,-17.4%,23.0,1.8%
COc1ccccc1NC(=O)CNC(=O)c1ccc([N+](=O)[O-])cc1,-3.6%,-29.1%,-23.4%,25.3,-0.2%
O=C(c1cc(-c2cccc(O)c2)on1)N1CCN(C(c2ccccc2)c2ccccc2)CC1,?,20.6µM*,13µM*,-53.2*,?
COCCn1c(C)cc(C(=O)CSc2nc(C)nc3sc4c(c23)CCC4)c1C,-5.5%,16.4µM*,20.6µM*,22.1,-27.4%
CC[C@H](C)[C@H](NC(=O)OCc1ccccc1)C(=O)Nc1ccc(NC(C)=O)cc1,0.4%,-19.1%,-7.4%,-20.0,8.9%
